Here are results for 49 molecules from PubChem BioAssay AID1851 (National Center for Advancing Translational Sciences (NCATS), 2009).

The campaign covered roughly 16,000 compounds. About 5,700 (36%) were called active. Not shown: some 24% with an inconclusive outcome. The list shows a part of the results. A number with no mark means an inactive call. Calls follow the shape of the dose curve; as a rule, active = well fitted curve in the direction sought with a large enough effect; inconclusive = small, poorly fitted or top-dose-only effect, or effect the other way; inactive = no such curve, though single readings can be large or run the other way.
% is scaled to controls: 0 for no effect and ±100 for the full control effect.

For the assay, the target named is Cytochrome P450 1A2 (Homo sapiens) (UniProt P05177). The assay can be described thus: Cytochrome panel assay with activity outcomes. As to conditions: recombinant CYP, pro-luciferin dealkylation, luminescence, p450-cyp1a2; series mostly up to 57.1 µM; activity, negative = inhibition: at the top concentration.
Cytochrome P450 1A2 (Homo sapiens), sequence (P05177 whole entry, looked up): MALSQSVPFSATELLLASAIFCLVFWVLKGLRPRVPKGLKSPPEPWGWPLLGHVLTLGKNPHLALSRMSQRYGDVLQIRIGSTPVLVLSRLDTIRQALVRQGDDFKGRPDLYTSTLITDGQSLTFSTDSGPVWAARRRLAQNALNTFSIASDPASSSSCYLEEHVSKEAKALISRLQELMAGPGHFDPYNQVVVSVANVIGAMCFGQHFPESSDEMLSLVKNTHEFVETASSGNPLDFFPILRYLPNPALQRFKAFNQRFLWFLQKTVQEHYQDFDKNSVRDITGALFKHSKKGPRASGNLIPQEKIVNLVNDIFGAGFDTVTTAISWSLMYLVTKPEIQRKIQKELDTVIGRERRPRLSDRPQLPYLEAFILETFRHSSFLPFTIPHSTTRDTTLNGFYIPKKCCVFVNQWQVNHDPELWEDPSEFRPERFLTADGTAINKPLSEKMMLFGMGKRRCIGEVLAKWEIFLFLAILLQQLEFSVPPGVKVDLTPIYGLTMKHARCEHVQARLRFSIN
In the case of `COCCn1c(=O)c(-c2ccc(Cl)cc2)nc2cnc(N(C)C)nc21`, the AC50 is 1 µM (active). On the same count and under the same terms, the figure for `C=CCOc1ccccc1OC[C@H](O)CNC(C)C` is 5.01 µM (active).

As for `CC(C)C(CCNC(=O)CC(Cc1ccccc1)c1ccco1)c1ccco1` (centres undefined), the “activity, negative = inhibition” value is -28.6%.

On to `COc1ccc(-c2nnc3n2N=C(C)CS3)cc1`, for which the half-maximal activity concentration (AC50) was 1.41 µM (active). Take `NNC(=O)CNc1cccc(Br)c1`: the AC50 was 0.501 µM (active). Regarding `O=S(=O)(c1cccc(-c2nnc(-c3ccc(Br)cc3)o2)c1)N1CCCCCC1`, the AC50 was 14.1 µM (active). Regarding `CCOC(=O)CCCNC(=O)CCCNC(=O)C(c1ccccc1)c1ccccc1`, the “activity, negative = inhibition” value is -14.8%. As for `COc1cc(N=c2ssnc2Cl)cc(OC)c1OC`, the AC50 is 3.16 µM (active). Still for that read-out and setting: the figure for `CN(C(=S)NC(=O)c1ccccc1Br)C1CCCCC1` is 14.1 µM (active). With `Cc1noc(C)c1-c1ccc2ncnc(NCCN3CCOCC3)c2c1`, the half-maximal activity concentration (AC50) was 15.8 µM (active). Regarding `C#CCCCO/N=C1/C[C@@H](O)[C@@H](O)[C@@H]2[C@H]3C(=O)N(c4ccc(F)cc4F)C(=O)[C@@H]3CC[C@H]12`, the activity, negative = inhibition was -9.85% [at 11.4 µM]. Regarding `Cc1ccc(CS(=O)(=O)CCC(=O)NCCN2CCCC2)cc1`, the “activity, negative = inhibition” value was -5.06%. As to `O=c1c(-c2cccs2)nc2cnc(N3CCOCC3)nc2n1-c1ccccc1`, the AC50 was 5.01 µM (active).

Take `O=C(c1ccc(CN2CCc3ccccc3C2)cc1)N1CCc2ccccc2C1`: the “activity, negative = inhibition” value is -22.3%. The same measure, in the same setting: the value for `CC(C)C(=O)NCCCc1ccccc1` was -15.1%. `COc1nc(Oc2ccc(/C=N/O)cc2)nc(N(C)C)n1`: the concentration at half-maximal activity (AC50) is 0.447 µM (active). As for `Cn1c(=O)c2[nH]c(CSCc3ccccc3)nc2n(C)c1=O`, the activity, negative = inhibition was -15.4% [at 2.29 µM]. The same measure, in the same setting: the figure for `CCC(C)C1NC(=S)N(C2CCCCC2)C1=O` (centres undefined) is -15.6%. `CC(C)CN1CCC2(CC1)CCN(C(=O)c1cc(C(F)(F)F)cc(C(F)(F)F)c1)CC2`: the “activity, negative = inhibition” value is -4.57%. As to `COc1ccc2[nH]cc(CCNc3cc(-c4cccnc4)ncn3)c2c1`, the half-maximal activity concentration (AC50) is 3.16 µM (active). The same measure, in the same setting: the value for `CCn1c(SCC(=O)Nc2ccc3c(c2)OCCO3)nc2c(c1=O)SC(C)C2` (centres undefined) was 12.6 µM (active); that for `CCCC/C=C/C(NC(=O)Oc1cccc(C(F)(F)F)c1)c1ccccc1` (centres undefined) was 2.51 µM (active). For the molecule `Cc1noc(C)c1-c1nc(NC2CCNCC2)c2ccccc2n1`, the AC50 is 5.01 µM (active). As to `O=C(NCc1ccccc1)c1sc(=S)n2c1[nH]c(=O)c1ccccc12`, the AC50 was 8.91 µM (active).

Turning to `CCOC(=O)c1cccc2c1-c1ccccc1/C2=N/O`, the AC50 is 1.58 µM (active). For the molecule `CCCNC(=O)N1CCC(C(=O)c2ccc(F)cc2)CC1`, the AC50 entry was “inactive”.

Regarding `COc1ccc(OC)c2[nH]c(=O)c(CCNS(=O)(=O)c3ccc(Cl)cc3)cc12`, the half-maximal activity concentration (AC50) was 12.6 µM (active).

Turning to `CCC(C)N1C(=O)C2C(C(=O)Nc3cccc(OC)c3)C3C=CC2(O3)C1C(=O)NC1CCCCC1C` (centres undefined), the “activity, negative = inhibition” value is -4.89%. Consider `Cc1ccccc1/C=C\C1=NCCN1`, for which the half-maximal activity concentration (AC50) is 6.31 µM (active).

`Cc1c(CCC(C)C)c(-n2ccnc2C)n2c(nc3ccccc32)c1C#N`: the “activity, negative = inhibition” value is -25.4%. The same measure, in the same setting: the value for `COc1cc(NC(=S)NC(=O)c2c(OC)cccc2OC)ccc1NC(=O)c1cccs1` was -10.4%. For `Fc1ccc(Cn2c(SCc3ccc(F)c(C(F)(F)F)c3)nnc2C(F)(F)F)cc1`, the “activity, negative = inhibition” value is -29.4%.

`O=c1[nH]c(=S)c2[nH]c(=O)n(-c3ccccc3)c2[nH]1`: the activity, negative = inhibition is -1.84% [at 11.4 µM]. With `Cc1cccc(CSc2cccc3cccnc23)c1`, the concentration at half-maximal activity (AC50) is 2 µM (active). Turning to `Cc1sc(NC(=O)c2ccco2)c(C(c2ccncc2)N2CCOCC2)c1C` (centres undefined), the “activity, negative = inhibition” value is -16.7%. For `c1ccc(-n2ncc3c(NCCCN4CCOCC4)ncnc32)cc1`, the “activity, negative = inhibition” value was -22.5%. With `O=C(CP(=O)(c1ccccc1)c1ccccc1)Nn1cnnc1`, the “activity, negative = inhibition” value was -30%.

As for `CCOc1cc(/C=N/NC(=O)c2cc(C)[nH]n2)ccc1OC(=O)c1ccc([N+](=O)[O-])cc1`, the “activity, negative = inhibition” value is 27.9%. Turning to `COC(=O)C1=C(C)[C@@H](O)[C@@H](C)[C@H](c2c(OC)c(OC)c(C)c(OC)c2OC)O1`, the activity, negative = inhibition was -10.1% [at 11.4 µM]. Still for that read-out and setting: the value for `COc1cc(N2CCOCC2)ncn1` was -18.1%.

`C=C1CC[C@H](O)C/C1=C/C=C1\CCC[C@]2(C)[C@H]1CC[C@H]2[C@@H](C)/C=C\[C@@H](C)C(C)C`: the AC50 entry is “inactive”. Same read-out and setting: the value for `CN(C)c1ncc2nc(-c3ccccc3)c(=O)n(CCc3ccccc3)c2n1` was 20 µM (active). As for `CCOc1ccc(CC(=O)C2C(=O)CCCC2=O)cc1OCC`, the concentration at half-maximal activity (AC50) is 10 µM (active).

For `COc1ccccc1CNC(=O)CCCn1c(=O)c2ccccc2n(CC(=O)NC2CCCC2)c1=O`, the “activity, negative = inhibition” value was 0.328%. Regarding `Cc1cc(NC(=O)COC(=O)c2ccc(NS(=O)(=O)c3ccc(C)c(C)c3)cc2)no1`, the “activity, negative = inhibition” value is -13%.

`COC(=O)[C@@]1(Cc2ccccc2)[C@H]2c3cc(C(=O)N4CCCC4)n(CCc4ccccn4)c3C[C@H]2CN1C(=O)c1ccccc1`: the AC50 entry was “inactive”. The same measure, in the same setting: the value for `COn1c(SC(C)C)nc2ccccc2c1=O` was 0.708 µM (active); that for `CC(CCc1ccccc1)NS(=O)(=O)c1ccccc1` (centres undefined) was 14.1 µM (active).

For `COC(=O)c1ccccc1NC(=O)c1c(Br)cnn1C`, the AC50 is 0.891 µM (active).

Broadly, the AC50 is the midpoint of the concentration-response curve, whichever way the signal moves.
